Screening results from PubChem.
Only some compounds are listed: those with a hit (about 1.6% of all), similar ones and a draw of the others.
KCNQ2 block: inhibitors of rat KCNQ2 potassium channel | O88943 | CHO-K1 KCNQ2, FluxOR thallium flux, 20 min; hits give low values | B-score at 10 µM | 310,000 tested, 1.1% active;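 active = fluorescence ratio B-score at most minus 3 library SDs, with starting brightness B-score within 2 library SDs, cut at about -5.5 in these data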
KCNQ2 pot: enhances the rat KCNQ2 potassium channel; CHO-K1 KCNQ2, FluxOR thallium flux fluorescence; hits give high values; O88943; B-score at 10 µM; 310,000 tested, 0.54% active; AID 2239;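 active = fluorescence ratio B-score at least 3 SD of library B-scores, with initial fluorescence B-score within 3 of them, cut at about 5.3 in these data; same plate scores as AID 2156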;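 also: B-score of peak minus minimum over baseline fluorescence ratio after K+ and Tl+ stimulus; positive B-score means potentiation of KCNQ2 with more thallium influx and brighter signal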
Active calls of the source: *; i = inactive; . = no result given.

SMILES	KCNQ2 block	KCNQ2 pot
C/C(=N\Nc1nc(N2CCCCC2)nc(N2CCOCC2)n1)c1ccccc1O	i	.
Nc1[nH]c(=O)nc(Nc2ccccc2)c1N=O	i	.
COc1cc(CNCCN2CCOCC2)ccc1OCc1ccc(Cl)cc1Cl	i	.
CCNC(=S)N/N=C1\C(=O)c2cccc3cccc1c23	i	1.7
Cc1ccc[n+](CC(=O)Nc2cc(C(F)(F)F)ccc2Cl)c1	i	1.7
COc1ccc(N2C3=C(CC4=C2CCCC4=O)C(=O)CCC3)cc1	i	.
Cc1cc(C)c(NC(=O)/C(=C/c2ccco2)c2ccccc2)c(C)c1	-6*	-6
S=C(NC1CCCC1)N1CCN(C/C=C/c2ccccc2)CC1	i	.
N#Cc1ccccc1CSc1nc2ccsc2c(=O)n1Cc1ccccn1	i	.
COc1ccc(NC(=O)COc2coc(CN3CCN(c4ccccc4)CC3)cc2=O)cc1	i	.
COc1ccc(CNCCC(c2ccccc2)c2ccc(OC(C)C)cc2)cc1OC (stereo unspecified)	i	.
O=C1N=C(N2CCCCC2)SC1=C1CCCCC1	i	0.11
CC(=O)Nc1cccc(-c2nc3ccccc3[nH]2)c1	i	1.6
CN(C(=O)Nc1ccccc1)C1CCCCC1	i	0.2
COCc1cc(Sc2ccc(Cl)cc2)nc(-c2ccccc2)n1	-5.9*	-5.9
CC(=O)Nc1ccc(NC(=O)c2ccco2)cc1	i	0.17
COc1cccc(NC(=O)n2nc(N)cc2-c2ccc(Cl)cc2)c1	-5.7*	-5.7
Cc1ccc(-n2nc3c(=O)n(C(C)C(=O)NCCCc4ccccc4)nc(C)c3c2C)cc1 (stereo unspecified)	i	.
c1ccc(COc2ccccc2CNC2CCCC2)cc1	i	2.2
CCN(CC)S(=O)(=O)c1ccc(/C=C/C(=O)OCC(=O)Nc2ccc(S(N)(=O)=O)cc2)cc1	i	.
CCCCCNC(=O)c1ccc2c(=O)[nH]c3c(C(=O)NCC4CCCO4)sc(=S)n3c2c1 (stereo unspecified)	-5.7*	-5.7
CS(=O)(=O)c1ccc(-c2nnc(NC(=O)c3ccco3)o2)cc1	i	0.06
CC(C)[C@H](NC(=O)NC1CCCC1)C(=O)O	i	0.19
Cc1ccc(C(=O)OCC(=O)N(CCc2ccccc2)Cc2ccccc2)cc1S(=O)(=O)N1CCOCC1	-6*	-6
Cc1cccc(N2CCN(C(=O)CSCc3c(C)noc3C)CC2)c1C	-6*	-6
SMILES	KCNQ2 block	KCNQ2 pot
CO[C@H]1O[C@H](C)[C@@H](O)C[C@H]1NC(=O)OCc1ccccc1	i	.
CCc1ccc(-c2cc(C(=O)N/N=C/c3ccco3)[nH]n2)cc1	i	1.3
O=C(NCC1CCCO1)C(Cc1ccccc1)N1C(=O)C2C3C=CC(C4CC34)C2C1=O (stereo unspecified)	i	1.4
COc1ccccc1N(CC(=O)NC1CCCC1)C(=O)CCC(=O)Nc1ccccn1	i	0.47
O=c1[nH]nnc2c1sc1nc(N3CCOCC3)c3c(c12)CCCC3	i	1.7
CC(=O)Nc1cccc(NC(=O)COc2ccc3c(c2)OCO3)c1	i	1.6
Cc1cc(-c2ccccc2)nc2cc(C(=O)N(Cc3ccccc3)Cc3ccccc3)nn12	-7.2*	-7.2
C=CCN1C(=O)[C@@H]2Cc3c([nH]c4ccccc34)C(c3cc(OC)c(OC)c(OC)c3)N2C1=S (stereo partly specified)	-6.1*	-6.1
O=C(c1ccccc1)N1CCN(c2ncnc3sc4c(c23)CCC4)CC1	i	0.02
CCOC(=O)c1sc(NC(=S)NC(=O)c2ccco2)nc1C	i	5.7*
Cc1cccc(NCc2ccccc2OCc2ccccc2F)c1	-5.5*	-5.5
CCC(C)(C)NC(=O)CSc1nc(Cc2ccccc2)nc2ccccc12	-6.3*	-6.3
CCC1(c2ccccc2)C(=O)N(C(=O)OC(C)(C)C)N1C(=O)OC(C)(C)C (stereo unspecified)	-6.5*	-6.5
O=C(NCc1csc2ccc(Cl)cc12)Nc1ccccc1	i	.
CC1CCN(c2cc(N)c(Cl)cc2[N+](=O)[O-])CC1	-6.5*	-6.5
COc1cccc(CN(C)C(=O)c2ccc(Oc3ccccc3)cc2)c1OC	i	.
COc1ccc(/C=N/Nc2cc(C)nc3c(C)cccc23)cc1	i	.
NC(=O)CSc1nccn1Cc1ccccc1	i	0.31
O=C(Cn1ccccc1=O)NCc1ccc(F)cc1	i	.
N#Cc1nc(-c2cccc3ccccc23)oc1NCCN1CCCCC1	-7.9*	-7.9
Cc1nn(C)c(C(=O)NNC(=S)Nc2ccc(F)cc2)c1[N+](=O)[O-]	i	.
CSc1ccc(CNC(=O)CCn2ccc3cc(S(=O)(=O)N4CCCC4)ccc32)cc1	i	.
O=C(CSc1ccc(F)cc1)Nc1ccc(N2CCOCC2)cc1	i	0.06
Cc1ccc(O)c(CNc2nc3ccccc3n2C(C)C)c1	i	.
CN(C)CCCOc1nc2c(c(=O)n(C)c(=O)n2C)n1C	i	0.72
SMILES	KCNQ2 block	KCNQ2 pot
Cc1ccc(C)c(NC(=O)c2ccccc2O)c1	i	0.05
O=C(N/N=C/c1ccccn1)c1cc(C2CC2)nc2ccccc12	i	.
c1ccc(-c2ccc3c(c2)c2c4n3CCN=C4CCC2)cc1	-7.5*	-7.5
CCOC(=O)CCNC(=O)c1ccc2nc(C3CCCCC3)oc2c1	i	2
COc1ccc(CCNC(=O)C(=O)NCC2CCCN2S(=O)(=O)c2ccccc2)cc1OC (stereo unspecified)	i	.
Cc1ccc(C)c(OCc2cc(C(=O)N3CC[C@@H]4CCCC[C@H]4C3)no2)c1	-6.5*	-6.5
NC(=O)C1CCN(Cc2cccc(OCc3ccccc3)c2)CC1	i	0.01
CCN(CC)c1ccc(NC(=O)c2ccco2)c(C)c1	i	2.9
COc1ccc(C(=O)N(CCc2ccccc2)Cc2ccccc2)c(OC)n1	-7.7*	-7.7
CCc1ccc(CN2CCCC(CCC(=O)N3CCN(c4ccccn4)CC3)C2)o1 (stereo unspecified)	i	0.28
OCCN1CCN(Cc2cc(Cl)c3cccnc3c2O)CC1	i	1
Cc1ccc(S[C@@H](CCN2CC[C@H](NC(=O)OCc3ccccc3)CCC2=O)c2ccccc2)cc1	-6.9*	-6.9
Cc1cccc(N2CCN(C(=O)Cc3c(C(=O)O)[nH]c4ccc(Cl)cc34)CC2)c1C	i	7*
CCc1ccc(OCC(=O)NNC(=O)c2cc(S(=O)(=O)N(C)C)ccc2N2CCCC2)cc1	i	0.12
O=C(COC(=O)C1(c2ccc(Cl)cc2)CCCC1)N1CCc2ccccc21	-7.3*	-7.3
CSc1ccc(S(=O)(=O)NCc2ccccc2C)cc1	-6.1*	-6.1
COc1ccc(C2NC3=C(CCCC3)C(C#N)(C#N)C2(C#N)C#N)cc1 (stereo unspecified)	-5.8*	-5.8
CN(Cc1ccccc1)C(=O)c1nc2ccccn2c1CN1CCC(N2CCOCC2)CC1	i	0.19
CC(C)N(Cc1nc(-c2ccc(Cl)cc2)no1)C(=O)C(c1ccccc1)c1ccccc1	-6.2*	-6.2
c1ccc(CCn2c3ccccc3c3nnc(SCc4ccc5nonc5c4)nc32)cc1	-6.2*	-6.2
COC(=O)C1C(O)=C(C=NCc2ccccc2)C(=O)CC1(C)C (stereo unspecified)	i	.
COc1ccccc1S(=O)(=O)CC(O)COc1ccc(C#N)cc1 (stereo unspecified)	i	2.2
CCc1cccc(NC(=O)CCc2c(C)nn(-c3ccc(N4CCOCC4)nn3)c2C)c1	i	0.3
CCCCNC(=O)CNC(=S)N(Cc1ccc(C)cc1)Cc1ccco1	i	0.59
